# Screening results as filed in PubChem BioAssay.
# In the library only some 21% were active in any assay of this set; here they are far more common.
# Shiga inhibitor = A qHTS for Small Molecule Inhibitors of Shiga Toxin; Vero cells, Shiga toxin protein synthesis inhibition reporter; inhibition, % at 38.7 µM; 290,000 tested, 9.2% active; in the data active = inhibition mostly above about 28%, no sharp cut-off; inactive = mostly below about 43%; also: 0% is about no effect
# Pf growth 96h = Primary qHTS for delayed death inhibitors of the malarial parasite plastid, 96 hour incubation; P. falciparum luciferase reporter growth, 96 h; AID 504834, 2011; Potency, µM (top dose mostly 28.7 µM), for inactives: top-dose activity change, negative = inhibition, usual class: inhibitors; 320,000 tested, 6.9% active; also: potency is read from the fitted curve at half-maximal effect; % is scaled to controls: 0 for no effect and ±100 for the full control effect
#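 P. falciparum expressing integrated firefly luciferase, in erythrocytes at 2% hematocrit, 0.05% parasitemia, incubated with compounds 96 h at 37 C, 5% CO2. Growth inhibition read as loss of luminescence; two-generation exposure targets delayed-death apicoplast inhibitors.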
# Cycloheximide cs = Cycloheximide Counterscreen for Small Molecule Inhibitors of Shiga Toxin | cell reporter, cycloheximide protein synthesis inhibition counterscreen | max response, % | 300,000 tested, 12% active; in the data active = max response mostly above about 13%, no sharp cut-off; inactive = mostly below about 14%; also: read at 38.3 µM for the half of the compounds with a filed dose; 0% is about no effect
# Pf growth 48h = Primary qHTS for delayed death inhibitors of the malarial parasite plastid, 48 hour incubation | 310,000 tested, 5.9% active | Potency, µM (titrated, usually from 28.7 µM), without a hit: at the highest dose activity change, negative = inhibition, hits mostly inhibitors | P. falciparum luciferase growth in erythrocytes, 48 h; also: potency is read from the fitted curve at half-maximal effect; % is scaled to controls: 0 for no effect and ±100 for the full control effect
#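 First compound was added to culture medium, then infected red cells at 0.1% parasitemia and 2% hematocrit (final). After incubation at 37 C under 5% CO2, luciferase detection reagent was dispensed and light output recorded.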
# An asterisk follows results filed as active; ? = inconclusive; . = no result given; ! = not active in a repeat; [ ] = dose if it differs, or a comment. Unless noted, calls follow the shape of the dose curve; as a rule, active = well fitted inhibition curve with a large enough effect; inconclusive = small, poorly fitted or top-dose-only effect, or another doubt; inactive = no such curve, though single readings can be large or run the other way.
SMILES,Shiga inhibitor,Pf growth 96h,Cycloheximide cs,Pf growth 48h
COCCN(CCOC)c1cc(C)c(C#N)c2nc3ccccc3n12,11.9,10.4µM*,-2.4,?
C/C(=N\O)c1ccc2c(c1)CC(C)O2 (stereo unspecified),18.9,100.7%,13.3*,45.4%
CCCOc1ccccc1Nc1nnc(C)c(=O)[nH]1,-12.0,13.1µM*,-2.1,15.3%
COC(=O)C1=C(C)NC(C)=C(C(=O)OCCCN2CCC(c3ccccc3)(c3ccccc3)CC2)C1c1cccc([N+](=O)[O-])c1 (stereo unspecified),.,15.1µM*,.,1.51µM*
O=C(c1cnn(C(=O)c2ccccc2F)c1)c1ccccc1O,.,?,.,28.3%
O=C(NCc1nnnn1-c1ccc(Cl)cc1)c1ccc(Br)o1,.,0.4%,.,-1.1%
O=C(COc1cc2oc(=O)c3c(c2cc1Cl)CCCC3)NCC1CCC(C(=O)O)CC1 (stereo unspecified),10.9,?,-7.8,21.6%
CC(C)CN(C(=O)COC(=O)CSc1ccc([N+](=O)[O-])cc1)C1CCS(=O)(=O)C1 (stereo unspecified),.,16.6%,.,5.3%
CCN(CC)CCCN1C=C2C(=O)C(C)(OC(=O)C3CCCC3)C(=O)C=C2C=C1c1ccsc1 (stereo unspecified),21.2,?,-2.6,10.4µM*
CCCCN(CC)C(=O)c1cc2c(=O)n3cccc(C)c3nc2s1,17.2,2.6%,11.7,.
S=C(NCC1COc2ccccc2O1)Nc1ccccc1 (stereo unspecified),4.6,?,6.1,0.7%
CCOC(=O)c1[nH]ncc1CN1CCCC(C(=O)c2ccc(SC)cc2)C1 (stereo unspecified),-4.9,?,3.2,?
C/C=C(/C)C(=O)O[C@@H]1[C@H](OC(=O)C=C(C)C)c2c(ccc3ccc(=O)oc23)OC1(C)C,-15.3,?,-2.9,?
CC(=O)N1N=C(c2ccccc2)CC1c1ccc(F)cc1 (stereo unspecified),.,1.8%,-2.4,-2.4%
Cc1ccc(N2C(=O)SC(N(CC(=O)O)c3cccc(C)c3)C2=O)cc1 (stereo unspecified),98.1*,0.1%,43.6*,44.3%
O=C(c1cc(COc2ccc(F)c(F)c2)on1)N1CCSCC1,62.3*,7.7%,46.5*,25.1%
Cc1sc(NC(=O)CN2CCOCC2)c(C#N)c1C,-1.6,48.5%,8.6,-8.5%
O=C(CN1CCCCC1)Nc1ccc(N2CCCCCC2)cc1,44.4,24.1%,17.1*,?
O=P1(Oc2ccccc2)CC=CC(COC(c2ccccc2)(c2ccccc2)c2ccccc2)O1 (stereo unspecified),11.4,.,18.2,.
Cc1cc(C)cc(NC(=O)Nc2ccc(N3CCCCC3)cc2)c1,27.4,36.7%,37.6*,86.3%
O=C(COc1cccc(F)c1)NNC(=O)Cc1ccc(Br)cc1,.,30.9%,.,2.8%
Cc1sc2nc(CN3CCCC3)nc(N3CCN(S(=O)(=O)c4ccccc4)CC3)c2c1C,.,4.65µM*,.,10.4µM*
COc1n[nH]c(C(=O)Nc2cc(Cl)ccc2Cl)c1[N+](=O)[O-],3.4,4.65µM*,8.8,?
CCCc1nc2oc3cc(OC)ccc3c(=O)c2c(=O)n1Cc1ccco1,-24.5,14.7%,-3.7,9.28µM*
CC12CC3CC(C)(C1)CC(C(=O)NNC(=O)c1ccncc1)(C3)C2,-11.3,?,-2.5,-7.1%
SMILES,Shiga inhibitor,Pf growth 96h,Cycloheximide cs,Pf growth 48h
Cc1c(O)ccc2c(CC(=O)N[C@@H](Cc3c[nH]c4ccccc34)C(=O)O)cc(=O)oc12,-4.7,20.8%,-1.9,10.3%
COc1cccc(CN2CC=C(c3ccc(F)cc3)CC2)c1,-5.0,?,-1.8,6.3%
Nc1ccc2nn(-c3ccc(F)cc3)nc2c1,95.3*,?,58.2*,111.8%
CCOc1cc(CN2CCN(C(=O)Cc3ccccc3)CC2)ccc1OC,-7.8,?,-3.6,0.0%
COc1ccccc1CNC(=O)CN(C)S(=O)(=O)c1ccc2c(c1)n(C)c(=O)c(=O)n2C,-4.2,?,1.9,?
O=C(ONC1=NCCCCC1)c1ccc(Cl)cc1,37.1,.,17.0*,?
CC1CCN(CCCOc2ccc(Cl)cc2Br)CC1,73.5*,?,25.6*,-15.1%
COc1ccc(C(=O)N2CCNC(=O)C2)cc1S(=O)(=O)Nc1ccc(Br)cc1,.,-7.1%,.,-6.8%
CCCC(=O)N1CCCC(c2nc(-c3cccc(OC)c3)no2)C1 (stereo unspecified),77.0*,-26.2%,32.0*,-11.6%
COc1ccc(OCc2nnc(SCC(=O)Nc3ccccc3Cl)o2)cc1,-9.9,42.6%,-5.9,4.1%
Cc1nc(N2CCN(c3ccccn3)CC2)c2c(C)c(C(=O)Nc3c(C)cc(Br)cc3C)sc2n1,3.5,-23.2%,1.3,1.85µM*
Cc1nc(N2CCCCC2)c2c(C)c(C(=O)Nc3ccc4c(c3)OCCO4)sc2n1,24.5,-6.3%,17.4*,?
COc1cccc(CN2CC(C(=O)NCCC3=CCCCC3)CCC2=O)c1 (stereo unspecified),17.5,14.6%,19.3,0.0%
O=C(NCCCN1CCOCC1)/C(=C/c1ccc(F)cc1)NC(=O)c1ccccc1,-4.2,?,-0.7,2.3%
CCOc1cc(NC(=O)CCl)c(OCC)cc1NC(=O)CCl,11.6,?,8.4,58.9%
Cc1cc(=O)oc2cc(NC(=O)COc3ccccc3[N+](=O)[O-])ccc12,.,?,.,9.7%
CCN1CCN(S(=O)(=O)c2ccc(S(=O)(=O)N(CC)Cc3ccccc3)cc2)CC1,0.8,?,-1.2,13.1µM*
O=C(Cn1cc(C(F)(F)F)ccc1=O)NCC1CCCO1 (stereo unspecified),.,-24.5%,.,-10.6%
Cc1cc(C(=O)CSc2nnc(Cc3ccccc3)o2)c(C)n1Cc1ccc2c(c1)OCO2,8.2,?,-1.0,9.28µM*
C=CCc1cccc(/C=N/NC(=O)CCC(=O)Nc2ccc(C)cc2)c1O,-11.8,0.0%,-2.4,17.6%
COc1cc(NC(=O)CN2C(=O)COc3ccc(S(=O)(=O)N4CCCC4)cc32)cc(OC)c1,-3.0,0.415µM*,0.8,?
CCOc1ccc(NC(=O)CN(C)C(=O)/C=C/c2ccc(S(=O)(=O)N3CCCCCC3)cc2)cc1OCC,.,-1.8%,.,?
Cc1cc(N2CCN(C(c3ccccc3)c3ccccc3)CC2)n2ncnc2n1,-14.5,-20.9%,-0.3,-22.4%
CCCc1nc2ccccc2c(C(=O)OCC(=O)N2CCc3ccccc32)c1CC,-7.3,8.28µM*,-7.5,?
COc1ccc(NC(=O)c2ccco2)c([N+](=O)[O-])c1,34.7*,-10.0%,20.1*,132.2%
SMILES,Shiga inhibitor,Pf growth 96h,Cycloheximide cs,Pf growth 48h
O=C1N(Cc2ccc(F)cc2)CCN1c1ccc(F)cc1,57.7*,124.0%,29.3*,85.5%
COc1ccc(S(=O)(=O)N2CCCCCC2)cc1C(=O)N1CCN(c2ccccc2C)CC1,.,5.86µM*,.,11.7µM*
c1ccc(C2CN3CCSC3=N2)cc1 (stereo unspecified),-8.0,1.9µM*!,-1.5,2.69µM*!
O=C(Nc1ncc(Cc2cccc(Cl)c2)s1)C1=NCCN1,-22.2,?,10.7,?
CC(Oc1ccc(NC(=O)c2ccco2)cc1)C(=O)N1c2ccccc2CC1C (stereo unspecified),-7.4,5.22µM*,-0.8,?
Cc1ccccc1C(=O)NNC(=O)c1ccc(Br)cc1,83.9*,-14.2%,41.7*,161.4%
